The record followed here is PubChem BioAssay (NCI).

SMILES strings stand for the structures. This is part of a sample that, as a whole, favours compounds with a hit. Of some 83,000 tested, about 20% had one in any assay.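 In brief: 96-well plates, 48 h treatment, single concentration, percent growth endpoint.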 A number with no mark means an inactive call. The source made the active and inactive calls. How the source made its calls: active means growth percent below 10; inactive means the rest.

Experiment in all cases: NCI-60 one-dose screen, 48 h (100 = growth as untreated, 0 = no growth, -100 = all killed)
Common to all, as to details: 10 µM unless noted

Test [1] has as its system NCI-H23 lung.
The test system of test [2] is NCI-H226 lung.
In test [3] the test system is NCI-H322M lung.
Test [4] deals with HOP-62 NSCLC.
Test [5] concerns NCI-H460 lung.
Test [6] deals with HOP-92 NSCLC.
The subject of test [7] is NCI-H522 lung.
In test [8] the test system is A549/ATCC NSCLC.
Test [9] has as its system 786-0 renal.
For test [10], the system named is COLO 205 colon.
The test system of test [11] is DU-145 prostate.
Test [12] concerns K-562 leukemia.
Test [13] has as its system MALME-3M melanoma.
In test [14] the test system is MDA-MB-231 breast.
Test [15] has as its system RXF 393 renal.
Test [16] deals with SF-268 CNS.
Test [17] has as its system SF-295 CNS.
Test [18] deals with SF-539 CNS.
Test [19] concerns UACC-257 melanoma.
The subject of test [20] is M14 melanoma.

For `N#Cc1c(-c2ccc(F)cc2)cc(-c2cccc(Cl)c2)[nH]c1=O`, the growth in test [1] is 62.8%; in [2], 54.1%; in test [3], 75.2%; in [4], 28%; in test [5], 86.8%; in test [6], 29.7%. Further, the growth in test [7] was 57.9%; in [8], 46.3%; in test [9], 42.1%; in test [10], 116%; in [11] it was 73.9%; in test [12], 56.2%. In addition, the growth in test [13] is 70.1%; in test [14] it was 60.7%; in test [15] it was 51.7%; in test [16], 41.9%; in test [17], 71.4%; in [18], 9.45% (active). Also, the figures for the growth in test [19] and in [20] were 93.8% and 82.3%, respectively.

`CC(C)(C)c1ccc(C(=O)Nc2sc3c(c2C#N)CCC(=O)C3)cc1`: the growth in test [1] was 5.23% (active); in test [2] it was 15.4%; in test [3], 86.6%; in [4], 49.7%; in test [5] it was 1.59% (active); in test [6] it was -25% (active). Moreover, the growth was -22.9% (active) in test [7]; 14.4% in [8]; 17.6% in [9]; -61.8% (active) in test [10]; 64.2% in test [11]; 9.48% (active) in [12]. Also, the growth in test [13] is -18.6% (active); in test [14] it was -5.45% (active); in [15], -29.9% (active); in test [16], 22.4%; in test [17] it was 10.3%; in test [18], -35.6% (active). Also, the values for the growth in [19] and in [20] were 19.8% and 8.73% (active), respectively.

Turning to `COc1cc(C2=Nc3c(N)nc(N)nc3NC(c3cccc(Nc4ccnc5cc(C(F)(F)F)ccc45)c3)C2)cc(OC)c1OC` (stereo not given), the growth in test [1] is 79.5%; in test [2], 89.5%; in test [3], 86.9%; in test [4], 86.3%; in [5], 72.5%; in test [6], 47.9%. Besides, the growth in test [7] was 97.1%; in test [8], 73.6%; in [9] it was 61%; in test [10] it was 70.5%; in [11], 89.6%; in test [12] it was 21.5%. The growth in test [13] is 90.6%; in [14], 57.8%; in [15] it was 45.1%; in test [16], 63.3%; in test [17], 82.5%; in test [18], 79.3%. Besides, the growth is 77.7% in test [19] and 72.3% in [20].

Turning to `O=C(/C=C/c1ccco1)c1ccc(Nc2ccnc3cc(Cl)ccc23)cc1`, the growth was 82.1% in [1]; 111% in test [2]; 39.3% in test [3]; 104% in test [4]; 36% in test [5]; 41.5% in test [6]. The growth is 81.9% in test [7]; 62% in [8]; 76.6% in test [9]; 90.4% in test [10]; 90.8% in [11]; 51.2% in test [12]. The growth in test [13] was 110%; in test [14], 70.2%; in test [15], -28.3% (active); in test [16], 105%; in [17], 72.5%; in test [18], 92.1%. Also, the growth in [19] was 97.8%; in [20], 83.3%.

For the molecule `C=CCNc1nc(O)c(/C=C2\C=Nc3ncccc32)s1`, the growth in test [1] was 6.83% (active); in test [2], 10.7%; in test [3], 10.2%; in test [4] it was -10.8% (active); in [5], 2.18% (active); in test [6] it was -1.86% (active). Besides, the growth is -5.27% (active) in [7]; 13.2% in test [8]; 4.4% (active) in test [9]; -20.1% (active) in test [10]; 12.7% in [11]; 42.1% in test [12]. Moreover, the growth in test [13] is 40.2%; in [14], 19.8%; in [15], -41.3% (active); in test [16] it was -3.26% (active); in test [17] it was 13%; in test [18], -66.2% (active). For the same molecule, the growth in [19] was 9.55% (active); in [20], 24.5%.

Turning to `Cc1ccccc1NC(=O)Cn1cc(CN2CCN(c3ccnc4cc(Cl)ccc34)CC2)nn1`, the growth was 99.2% in [1]; 90.9% in test [2]; 103% in test [3]; 90.7% in test [4]; 98.6% in [5]; 68.5% in test [6]. In addition, the growth is 102% in [7]; 106% in [8]; 104% in test [9]; 99% in test [10]; 105% in test [11]; 70% in test [12]. Besides, the growth is 109% in [13]; 83.1% in test [14]; 102% in test [15]; 92.6% in [16]; 100% in test [17]; 97.8% in [18]. The values for the growth in test [19] and in test [20] were 109% and 101%, respectively.

Turning to `COc1cc(C)cc(-c2c(-c3cc(N4CC(O)C4)nc(-c4cccnc4)n3)cnn2C)c1`, the growth is 77.9% in test [1]; 91.5% in test [2]; 101% in [3]; 111% in [4]; 90.8% in test [5]; 74.7% in test [6]. The growth in test [7] was 86.5%; in test [8], 84.9%; in test [9] it was 81.6%; in test [10], 104%; in test [11], 89.5%; in [12], 80.1%. For the same molecule, the growth in test [13] is 104%; in test [14], 55%; in test [15], 77.9%; in [16], 98.5%; in test [17], 92.8%; in [18], 94.3%. In addition, the growth in test [19] is 109%; in test [20] it was 90.6%.

With `O=C(CSc1nc(-c2ccccc2)cn1-c1ccc(Cl)cc1)c1ccc([N+](=O)[O-])cc1`, the growth was 78.5% in test [1]; 84.7% in [2]; 89% in test [3]; 96.2% in test [4]; 79.5% in test [5]; 87.5% in [6]. The growth in test [7] is 70.5%; in [8], 86.8%; in test [9] it was 90.3%; in test [10] it was 96.1%; in [11] it was 93.2%; in [12] it was 76.7%. For the same molecule, the growth in test [13] is 103%; in test [14] it was 81.8%; in [15] it was 71.2%; in [16], -86.7% (active); in test [17], 95.4%; in [18], 92.4%. Further, the figures for the growth in test [19] and in test [20] were 97.9% and 82%, respectively.
